What all share (conditions): mRNA level, 48 h; actives raise or lower the signal
Read-out in assay [1]: Early growth response protein 1 (EGR1) transcription factor, EGR1 (gene 1958)
Nature of the assay: LTEA_HepaRG_EGR1: Life Technologies and Expression Analysis (LTEA) Assay for Early growth response protein 1 (EGR1) transcription factor using HepaRG (AID 2283490). The gist of the method: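 Read-out is EGR1 mRNA level by qRT-PCR, normalized to three housekeeping genes and analysed for gain or loss of signal against 0.5% DMSO. Source cells: human HepaRG, treated 48 h at up to 100 uM in half-log dilutions.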

Read-out in assay [2]: Ezrin (EZR), EZR (gene 7430)
Nature of the assay: LTEA_HepaRG_EZR: Life Technologies and Expression Analysis (LTEA) Assay for Ezrin (EZR) using HepaRG (AID 2283491). The gist of the method: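 HepaRG, 48 h chemical exposure, 8-pt half-log series from 100 uM, 0.5% DMSO vehicle, duplicates. Read-out: EZR mRNA by TaqMan qRT-PCR (Fluidigm array), housekeeping-normalized; bidirectional curve fit vs DMSO baseline.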

Read-out in assay [3]: Cytochrome P450 3A7 (Homo sapiens) (UniProt P24462)
Nature of the assay: LTEA_HepaRG_CYP3A7: Life Technologies and Expression Analysis (LTEA) Assay for CYP3A7 using HepaRG (AID 2283492). The gist of the method: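 Differentiated HepaRG cells in serum-free induction medium exposed 48 h in duplicate to 8-point half-log series from 100 uM top in 0.5% DMSO. CYP3A7 mRNA by qRT-PCR, normalized to ACTB/GAPDH/POLR2A, bidirectional fit versus DMSO.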

Read-out in a further assay: CYP3A5 (gene 1577)
Kind of assay: LTEA_HepaRG_CYP3A5: Life Technologies and Expression Analysis (LTEA) Assay for CYP3A5 using HepaRG (AID 2283493). The gist of the method:
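HepaRG plated 48 h, switched to serum-free induction medium, chemicals added 48 h (max 100 uM, half-log, 0.5% DMSO). RNA isolated; CYP3A5 by TaqMan qRT-PCR. Gain/loss vs DMSO.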

Read-out in assay [4]: Fatty Acid-Binding Protein 1 (FABP1), FABP1 (gene 2168)
Kind of assay: LTEA_HepaRG_FABP1: Life Technologies and Expression Analysis (LTEA) Assay for Fatty Acid-Binding Protein 1 (FABP1) using HepaRG (AID 2283494). The gist of the method:
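HepaRG, 48 h post-plating switched to serum-free induction medium, then dosed 48 h (duplicate, 8 pts, ≤100 uM, 0.5% DMSO). RNA → Fluidigm TaqMan qRT-PCR, FABP1 normed to ACTB/GAPDH/POLR2A. Bidirectional curve fit vs DMSO.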

Read-out in assay [5]: Cytochrome P450 4A22 (Homo sapiens) (UniProt Q5TCH4)
Nature of the assay: LTEA_HepaRG_CYP4A22: Life Technologies and Expression Analysis (LTEA) Assay for Cytochrome P450 4A22 (CYP4A22) using HepaRG (AID 2283495). The gist of the method:
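Differentiated HepaRG cells in serum-free induction medium exposed 48 h in duplicate to eight half-log concentrations up to 100 uM in 0.5% DMSO. CYP4A22 mRNA quantified by TaqMan qRT-PCR, normalized to ACTB, GAPDH and POLR2A; bidirectional fit versus DMSO.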

Read-out in assay [6]: Cytochrome P450 7A1 (Homo sapiens) (UniProt P22680)
Nature of the assay: LTEA_HepaRG_CYP7A1: Life Technologies and Expression Analysis (LTEA) Assay for Cytochrome P450 7A1 (CYP7A1) using HepaRG (AID 2283496). Put shortly:
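HepaRG cells plated 48 h, then switched to serum-free induction medium and exposed in duplicate for 48 h to 8-point half-log series from 100 uM in 0.5% DMSO. CYP7A1 mRNA by qRT-PCR (TaqMan), normalized to ACTB/GAPDH/POLR2A; bidirectional fit versus DMSO.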

Read-out in assay [7]: Glutathione S-Transferase (GSTA2), GSTA2 (gene 2939)
Nature of the assay: LTEA_HepaRG_GSTA2: Life Technologies and Expression Analysis (LTEA) Assay for Glutathione S-Transferase (GSTA2) using HepaRG (AID 2283497). The gist of the method:
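HepaRG, 48 h dosing, 8-pt half-log CRC from 100 uM, 0.5% DMSO vehicle, n=2; RNA → Fluidigm TaqMan qRT-PCR; GSTA2 vs ACTB/GAPDH/POLR2A; gain/loss fit vs DMSO.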

Read-out in assay [8]: Glutamate-cysteine ligase catalytic (GCLC), GCLC (gene 2729)
Nature of the assay: LTEA_HepaRG_GCLC: Life Technologies and Expression Analysis (LTEA) Assay for Glutamate-cysteine ligase catalytic (GCLC) using HepaRG (AID 2283498). The gist of the method: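 Read-out is GCLC transcript level by Fluidigm-based TaqMan qRT-PCR, normalized to three housekeeping genes and fitted in both directions relative to 0.5% DMSO. Human HepaRG cells received chemicals for 48 h, up to 100 uM.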

Read-out in assay [9]: growth arrest and DNA damage 45 (GADD45G), GADD45G (gene 10912)
Nature of the assay: LTEA_HepaRG_GADD45G: Life Technologies and Expression Analysis (LTEA) Assay for growth arrest and DNA damage 45 (GADD45G) using HepaRG (AID 2283499). Put shortly:
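Differentiated human HepaRG cells, 48 h post-plating, exposed 48 h in serum-free induction medium to 8 half-log concentrations (top 100 uM, 0.5% DMSO) in duplicate. GADD45G mRNA measured by Fluidigm TaqMan qRT-PCR, normalized to ACTB, GAPDH, POLR2A; bidirectional fit versus DMSO.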

Read-out in assay [10]: Glutamate-cysteine ligase regulatory (GCLM), GCLM (gene 2730)
Kind of assay: LTEA_HepaRG_GCLM: Life Technologies and Expression Analysis (LTEA) Assay for Glutamate-cysteine ligase regulatory (GCLM) using HepaRG (AID 2283500). Put shortly:
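Cells were plated, cultured 48 h, switched to serum-free induction medium, then dosed in duplicate for 48 h at eight half-log concentrations up to 100 uM. RNA was then profiled by qRT-PCR; gain or loss versus DMSO was fitted.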

Read-out in assay [11]: Glutathione S-transferase M3 (GSTM3), GSTM3 (gene 2947)
Kind of assay: LTEA_HepaRG_GSTM3: Life Technologies and Expression Analysis (LTEA) Assay for Glutathione S-transferase M3 (GSTM3) using HepaRG (AID 2283501). The gist of the method: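 Differentiated human HepaRG cells were exposed in duplicate for 48 h in serum-free induction medium, 8 points from 100 uM top in half-log steps, 0.5% DMSO. GSTM3 mRNA was measured by TaqMan qRT-PCR, normalized to ACTB, GAPDH and POLR2A; bidirectional fit versus DMSO.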

Read-out in assay [12]: Heat shock 70 kDa protein 1 (HSPA1A), gene 3303
Nature of the assay: LTEA_HepaRG_HSPA1A: Life Technologies and Expression Analysis (LTEA) Assay for Heat shock 70 kDa protein 1 (HSPA1A) using HepaRG (AID 2283502). The gist of the method: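 Readout is HSPA1A transcript level by microfluidic qRT-PCR, normalized to three housekeeping genes and analysed for gain or loss of signal relative to 0.5% DMSO. Human HepaRG cultures received test chemicals for 48 h at up to 100 uM.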

Read-out in assay [13]: Hypoxia-inducible factor 1-alpha (Homo sapiens) (UniProt Q16665)
Nature of the assay: LTEA_HepaRG_HIF1A: Life Technologies and Expression Analysis (LTEA) Assay for Hypoxia-inducible factor 1 (HIF1A) Trancription factor using HepaRG (AID 2283503). The gist of the method:
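Differentiated HepaRG cells in serum-free induction medium exposed 48 h, in duplicate, to 8-point half-log series from 100 uM in 0.5% DMSO. HIF1A mRNA measured by TaqMan qRT-PCR, normalized to ACTB/GAPDH/POLR2A, fitted bidirectionally versus DMSO.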

Read-out in assay [14]: 3-Hydroxy-3-Methylglutaryl-CoA Synthase 2 (HMGCS2), HMGCS2 (gene 3158)
Nature of the assay: LTEA_HepaRG_HMGCS2: Life Technologies and Expression Analysis (LTEA) Assay for 3-Hydroxy-3-Methylglutaryl-CoA Synthase 2 (HMGCS2) using HepaRG (AID 2283504). Put shortly:
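Human HepaRG cells in serum-free induction medium were exposed in duplicate for 48 h to 8-point half-log series from 100 uM top in 0.5% DMSO. HMGCS2 mRNA measured by TaqMan qRT-PCR, normalised to ACTB, GAPDH, POLR2A; bidirectional fit versus DMSO.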

Read-out in the next assay: HGF (gene 3082)
Nature of the assay: LTEA_HepaRG_HGF: Life Technologies and Expression Analysis (LTEA) Assay for Hepatocyte Growth Facto (HGF) using HepaRG (AID 2283505). Put shortly: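 Differentiated HepaRG cells in serum-free induction medium exposed 48 h in duplicate, 8 half-log concentrations from 100 uM in 0.5% DMSO. HGF mRNA by qRT-PCR, normalised to ACTB, GAPDH, POLR2A; bidirectional fitting.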

Read-out in assay [15]: Insulin Like Growth Factor 1 (IGF1), IGF1 (gene 3479)
Kind of assay: LTEA_HepaRG_IGF1: Life Technologies and Expression Analysis (LTEA) Assay for Insulin Like Growth Factor 1 (IGF1) using HepaRG (AID 2283506). The gist of the method: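 HepaRG, plated 48 h, then switched to serum-free induction media; test chemical 8-pt half-log from 100 uM (0.5% DMSO), duplicate, 48 h. Lysis in RLT, TaqMan qRT-PCR, norm. ACTB/GAPDH/POLR2A. Bidirectional fit vs DMSO.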

Read-out in assay [16]: Intercellular Adhesion Molecule 1 (ICAM1), ICAM1 (gene 3383)
Nature of the assay: LTEA_HepaRG_ICAM1: Life Technologies and Expression Analysis (LTEA) Assay for Intercellular Adhesion Molecule 1 (ICAM1) using HepaRG (AID 2283507). Put shortly:
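Differentiated human HepaRG cells in serum-free induction medium exposed 48 h in duplicate to 8 half-log concentrations (top 100 uM, 0.5% DMSO). ICAM1 mRNA quantified by TaqMan qRT-PCR, normalized to ACTB, GAPDH and POLR2A; bidirectional fitting versus DMSO.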

Read-out in assay [17]: Insulin-like growth factor-binding protein 1 (IGFBP1), IGFBP1 (gene 3484)
Nature of the assay: LTEA_HepaRG_IGFBP1: Life Technologies and Expression Analysis (LTEA) Assay for Insulin-like growth factor-binding protein 1 (IGFBP1) using HepaRG (AID 2283508). The gist of the method:
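HepaRG cells, plated 48 h then switched to serum-free induction medium, exposed in duplicate for 48 h to 8-point half-log series from 100 uM in 0.5% DMSO. mRNA measured by qRT-PCR, normalized to ACTB/GAPDH/POLR2A; bidirectional fit versus DMSO.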

Read-out in assay [18]: Interleukin 6 (IL6), IL6 (gene 3569)
Kind of assay: LTEA_HepaRG_IL6: Life Technologies and Expression Analysis (LTEA) Assay for Interleukin 6 (IL6) using HepaRG (AID 2283509). Put shortly:
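HepaRG, ~100,000 cells/well, 48 h pre-culture; serum-free induction medium; cmpd 8-pt half-log from 100 uM, 0.5% DMSO, duplicate, 48 h. Lysis in RLT, TaqMan qRT-PCR; gain or loss vs DMSO.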

Active and inactive are the calls of the source. Rule for the calls: active = hit-call score of the fitted dose curve at least 0.9, where 1 is the maximum; inactive = score below 0.9.

By AC50 is commonly meant the concentration at which the activity in the assay is half-maximal.

Chain of Cytochrome P450 3A7 (Homo sapiens) (P24462 whole entry, looked up): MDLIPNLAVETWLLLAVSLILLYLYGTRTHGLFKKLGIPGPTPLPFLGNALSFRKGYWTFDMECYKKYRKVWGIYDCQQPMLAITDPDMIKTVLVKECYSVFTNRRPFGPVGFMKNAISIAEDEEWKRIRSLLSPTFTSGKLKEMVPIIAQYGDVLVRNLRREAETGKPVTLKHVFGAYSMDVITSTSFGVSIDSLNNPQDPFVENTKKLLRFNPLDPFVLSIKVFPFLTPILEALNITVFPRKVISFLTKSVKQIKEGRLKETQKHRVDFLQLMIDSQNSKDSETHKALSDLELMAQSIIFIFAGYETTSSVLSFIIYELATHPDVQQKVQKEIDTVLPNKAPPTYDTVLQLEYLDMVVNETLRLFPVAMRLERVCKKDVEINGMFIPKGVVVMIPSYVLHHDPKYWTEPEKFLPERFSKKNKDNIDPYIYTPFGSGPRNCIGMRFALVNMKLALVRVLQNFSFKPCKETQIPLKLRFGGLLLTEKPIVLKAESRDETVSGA
Chain of Hypoxia-inducible factor 1-alpha (Homo sapiens) (Q16665 whole entry, looked up): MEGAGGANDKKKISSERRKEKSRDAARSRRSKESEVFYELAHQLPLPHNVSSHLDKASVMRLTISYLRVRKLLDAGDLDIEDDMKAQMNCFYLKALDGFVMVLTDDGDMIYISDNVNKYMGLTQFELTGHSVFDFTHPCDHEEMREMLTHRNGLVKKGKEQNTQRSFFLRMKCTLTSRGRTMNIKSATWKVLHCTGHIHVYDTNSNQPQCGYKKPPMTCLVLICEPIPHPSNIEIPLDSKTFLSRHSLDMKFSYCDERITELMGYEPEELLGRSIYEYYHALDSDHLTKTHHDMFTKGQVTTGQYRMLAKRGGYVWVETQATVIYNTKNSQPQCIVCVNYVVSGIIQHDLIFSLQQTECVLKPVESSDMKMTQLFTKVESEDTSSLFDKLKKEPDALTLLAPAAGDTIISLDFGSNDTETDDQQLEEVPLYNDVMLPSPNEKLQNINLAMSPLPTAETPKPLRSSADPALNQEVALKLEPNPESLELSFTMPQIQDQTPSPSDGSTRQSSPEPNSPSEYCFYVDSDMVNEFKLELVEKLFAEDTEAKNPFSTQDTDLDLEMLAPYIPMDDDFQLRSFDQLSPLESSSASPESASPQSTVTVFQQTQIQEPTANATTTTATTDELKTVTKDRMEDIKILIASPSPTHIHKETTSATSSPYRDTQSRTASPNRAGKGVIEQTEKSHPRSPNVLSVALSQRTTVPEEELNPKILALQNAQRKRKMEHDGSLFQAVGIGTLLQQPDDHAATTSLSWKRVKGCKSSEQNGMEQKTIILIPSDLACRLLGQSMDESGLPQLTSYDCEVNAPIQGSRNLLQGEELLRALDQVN

Regarding `CC1(C)CON(Cc2ccccc2Cl)C1=O`, the outcome (in assay [1]; in assay [2]; in the assay with CYP3A5 (gene 1577); in [4]; in assay [5]; in assay [6]) was inactive. Also, the outcome in assay [7], in assay [8], in assay [9], in [10], in [11] and in [12] was inactive. Also, the molecule was classed as inactive (in assay [13]; in assay [14]; with HGF (gene 3082); in [16]; in [17]; in assay [18]). Also, the AC50 in assay [3] was 1.47 µM (active); in assay [15], 25.6 µM (active).
Take `CS(=O)(=O)c1ccc(C(=O)C2C(=O)CCCC2=O)c([N+](=O)[O-])c1`: the molecule was classed as inactive (in assay [1]; in [2]; in assay [3]; with CYP3A5 (gene 1577); in assay [4]; in [5]). Further, the outcome in assay [6], in [7], in assay [8], in [9], in assay [10] and in assay [11] was inactive. Also, the call (in [12]; in assay [13]; in assay [14]; in the assay with HGF (gene 3082); in [15]; in assay [16]) was inactive. In addition, the call in assay [17] and in assay [18] was inactive.
Turning to `COc1ccc(-c2ccccc2)cc1NNC(=O)OC(C)C`, the result (in assay [1]; in assay [2]; in assay [3]; with CYP3A5 (gene 1577); in assay [4]; in [5]) was inactive. For the same molecule, the molecule was called inactive in [6], in assay [7], in assay [8], in [9], in [10] and in [11]. Moreover, the molecule was called inactive (in assay [13]; in assay [14]; with HGF (gene 3082); in assay [15]; in assay [16]; in assay [17]). For the same molecule, the molecule was called inactive in [18].

Source of the values: PubChem BioAssay (EPA / NIEHS).
